High-throughput results: PubChem, National Center for Advancing Translational Sciences (NCATS)
Sampled rows, rich in hits. Any-hit rate of the full collection: about 6.1%.
ATXN2 expr inh – ATXN2 expression inhibition | HEK-293 ATXN2-luciferase reporter, luminescence, 24 h | 0.72% of 360,000 active | Potency, µM (titrated, usually from 57 µM), without a hit: top-dose activity change, negative = inhibition, actives largely listed as inhibitors; note: % is set by controls: 0 for no effect and ±100 for the full control effect; nearly all actives have a fitted effect of over 55% in size
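qHTS (up to 57 uM final) was run with 24 h compound exposure of reporter cells at 37 °C. Each well was multiplexed: SteadyGlo luminescence measured ATXN2-luciferase expression after a fluorogenic Gly-Phe-AFC viability readout (25 uM final).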
TGFb SMAD3 inh – TGF-b pathway inhibition; Potency, µM (series often up to 46.1 µM), for inactives: at the top dose activity, negative = inhibition, usual class: inhibitors; HepG2 CAGA-GFP TGF-b/SMAD3 reporter, GFP fluorescence, 18 h; TGF-beta stimulated, 500 pg/mL final; 1.2% of 410,000 active; note: % is set by controls: 0 for no effect and ±100 for the full control effect; nearly all actives have a fitted effect of over 65% in size
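Using HEPG2 CAGA-GFP reporter cells at 1000 cells/well, we pinned test compounds, stimulated with recombinant TGF-beta (500 pg/mL final) and measured total well GFP after 18 h.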
Gal4-VP16 FLuc – Gal4-VP16 reporter inhibition counter-screen; Drosophila S2 Gal4-VP16 UAS-luciferase, luminescence, 20 h; Potency, µM (doses to about 53.6 µM), without a hit: at the highest dose activity, negative = inhibition, actives largely listed as inhibitors; 3.5% of 310,000 active; AID 2546;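 note: Gal4-VP16 expression switched on by copper sulfate through the metallothionein promoter; % is set by controls: 0 for no effect and ±100 for the full control effect; nearly all actives have a fitted effect of over 50% in size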
HepG2 tox-1 – counter-screen for TGF-b inhibitors: cytotoxicity in HepG2 cells. 0.76% of 410,000 active. HepG2 CAGA-GFP viability, ATP luminescence, 18 h. Potency, µM (doses to about 46.1 µM), for the others: top-dose activity change, negative = cytotoxicity, most hits filed as cytotoxic
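HepG2 CAGA-GFP cells (1000/well, DMEM with 1% FBS) received compound, then TGF-beta at 500 pg/mL final, and were incubated 18 hours at 37 degrees C. Viability was read by CellTiter-Glo luminescence. Media-only wells were set as complete cell-killing and DMSO as no toxicity.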
RORg inh – ROR gamma (mouse) transcription inhibition; P51450; Drosophila S2 Gal4-RORgamma UAS-luciferase reporter, 20 h; Potency, µM (titrated, usually from 53.6 µM), for the others: at the top dose activity change, negative = inhibition, hits mostly inhibitors; 5.4% of 310,000 active; AID 2551; note: % is set by controls: 0 for no effect and ±100 for the full control effect; nearly all actives have a fitted effect of over 60% in size
Target sequence (P51450 whole entry, looked up, the tested form may be a part): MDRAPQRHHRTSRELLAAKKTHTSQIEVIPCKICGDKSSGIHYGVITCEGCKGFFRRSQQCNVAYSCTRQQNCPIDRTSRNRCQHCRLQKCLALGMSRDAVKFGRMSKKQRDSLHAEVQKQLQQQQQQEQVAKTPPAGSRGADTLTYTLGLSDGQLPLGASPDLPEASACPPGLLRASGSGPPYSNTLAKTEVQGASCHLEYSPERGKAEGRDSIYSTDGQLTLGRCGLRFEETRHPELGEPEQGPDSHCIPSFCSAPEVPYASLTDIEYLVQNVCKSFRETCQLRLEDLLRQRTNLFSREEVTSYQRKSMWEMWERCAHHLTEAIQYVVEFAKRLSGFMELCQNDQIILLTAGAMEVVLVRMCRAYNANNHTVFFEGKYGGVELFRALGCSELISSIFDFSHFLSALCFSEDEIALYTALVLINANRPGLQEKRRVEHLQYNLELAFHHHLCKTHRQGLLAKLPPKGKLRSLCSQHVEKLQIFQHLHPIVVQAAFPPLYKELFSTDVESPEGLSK
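Drosophila Schneider cells stably carrying a metallothionein-driven Gal4 DBD–ROR gamma fusion and a UAS-Photinus luciferase reporter were exposed to compound for 1 hr, then induced with copper sulfate (700 uM final) for 20 hr at ambient temperature before luminescence reading.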
ATXN viability – viability counter-screen for ATXN expression inhibitors; Potency, µM (doses to about 56.7 µM), hits mostly cytotoxic; S2 cells (HEK-293 line with an ATXN2-luciferase reporter) viability, CellTiter-Fluor protease fluorescence, 24 h; AID 651635; 0.49% of 400,000 active; note: nearly all actives have a fitted effect of over 40% in size
TGFb confirm – confirmation of TGF-b signaling inhibitors in HepG2 reporter cells | Potency, µM (highest dose often 46.1 µM), for the others: at the top dose activity, negative = inhibition, usual class: inhibitors | HepG2 CAGA-GFP TGF-b reporter, GFP fluorescence, 18 h; cells stimulated with TGF-beta, 500 pg/mL | AID 720534 | 63% of 1,600 active | shares compounds with TGFb SMAD3 inh; note: % is set by controls: 0 for no effect and ±100 for the full control effect; nearly all actives have a fitted effect of over 65% in size
HepG2 tox-2 – toxic to HepG2 cells in TGF-b counterscreen | shares compounds with TGFb SMAD3 inh | HepG2 CAGA-GFP viability, ATP luminescence, 18 h; cells stimulated with TGF-beta, 500 pg/mL | Potency, µM (titrated, usually from 46.1 µM), without a hit: at the highest dose activity, negative = cytotoxicity, actives largely listed as inhibitors | 27% of 1,600 active | AID 720535; note: % is set by controls: 0 for no effect and ±100 for the full control effect; nearly all actives have a fitted effect of over 70% in size
CCL64 TGFb inh – TGF-b inhibition, CCL64 orthogonal assay; shares compounds with TGFb SMAD3 inh; CCL64 CAGA-GFP reporter, TGF-b stimulated, GFP fluorescence, 18 h; Potency, µM (titrated, usually from 46.1 µM), inactives show at the highest dose activity, negative = inhibition, usual class: inhibitors; 41% of 1,600 active; note: nearly all actives have a fitted effect of over 65% in size
TGFb COP inh – validation of TGF-b inhibitors in HepG2 COP promoter reporter | shares compounds with TGFb SMAD3 inh | HepG2 COP-GFP TGF-b reporter, GFP fluorescence, 18 h; cells stimulated by added recombinant TGF-beta | Potency, µM (top dose mostly 46.1 µM), for inactives: at the top dose activity, negative = inhibition, actives largely listed as inhibitors | 3% of 1,600 active; note: nearly all actives have a fitted effect of over 70% in size
* = called active by the depositor. Calls come from the whole dose curve; as a rule, active = well fitted curve in the direction sought with a large enough effect; inconclusive = small, poorly fitted or top-dose-only effect, or another doubt; inactive = no such curve, though single readings can be large; an effect the other way counts as inactive or inconclusive. Potency is the fitted concentration of half-maximal effect.

Screening CCOC(=O)NC(C)(C)Cc1ccc(Cl)cc1 returned ATXN2 expr inh 0.3% and ATXN viability inactive.
CC1CC(C)(O)CC(C(O)CC2CC(=O)NC(=O)C2)C1=O (centres undefined) was read as ATXN2 expr inh inconclusive, TGFb SMAD3 inh 0.316µM*, HepG2 tox-1 -2.9%, ATXN viability inconclusive, TGFb confirm 0.13µM*, HepG2 tox-2 inconclusive, CCL64 TGFb inh 0.259µM* and TGFb COP inh 35.1%.
For O=C1NCN(c2ccccc2)C12CCN(C(CCc1ccccc1)c1nnnn1-c1ccc3c(c1)OCCO3)CC2 (centres undefined) the results were ATXN2 expr inh 0.0%, TGFb SMAD3 inh 12.6µM*, HepG2 tox-1 4.1%, ATXN viability inconclusive, TGFb confirm inconclusive, HepG2 tox-2 -6.7%, CCL64 TGFb inh 4.11µM* and TGFb COP inh 6.3%.
`CC(C)c1oc(=O)cc2c1[C@@H](O)[C@H]1OC(=O)[C@@]3(C)C[C@@H](O)[C@@H](O)[C@@]2(C)C13` (some centres undefined) gave ATXN2 expr inh inconclusive, TGFb SMAD3 inh 8.91µM*, Gal4-VP16 FLuc -17.9%, HepG2 tox-1 -24.6%, RORg inh -32.1%, ATXN viability inconclusive, TGFb confirm 2.91µM*, HepG2 tox-2 inconclusive, CCL64 TGFb inh 5.17µM* and TGFb COP inh 15.6%.
For O=C(C1CCCN(Cc2ccc(Cl)cc2)C1)N1CCCCC1 (centres undefined) the results were ATXN2 expr inh -26.4%, TGFb SMAD3 inh 0.0%, Gal4-VP16 FLuc 13.9%, HepG2 tox-1 2.0%, RORg inh 19.8% and ATXN viability inactive.
`CN1CCN(CCOC2c3ccccc3CSc3ccc(Cl)cc32)CC1` (centres undefined) gave ATXN2 expr inh -26.3%, TGFb SMAD3 inh inconclusive, Gal4-VP16 FLuc 5.0%, HepG2 tox-1 -45.9%, RORg inh 11.6% and ATXN viability inconclusive.
CC1=CC(C)CC(C)OC(=O)CC(c2ccc(O)cc2)NC(=O)C(Cc2c(Br)[nH]c3ccccc23)N(C)C(=O)C(C)NC(=O)C(C)C1 (centres undefined) was read as ATXN2 expr inh inconclusive, TGFb SMAD3 inh 15.8µM*, HepG2 tox-1 -7.9%, ATXN viability 0.015µM*, TGFb confirm inconclusive, HepG2 tox-2 inconclusive, CCL64 TGFb inh 0.259µM* and TGFb COP inh 79.4%.
